Consider five molecules from PubChem BioAssay (EPA / NIEHS).

The target of experiment [1] is Transcription factor E2F1 (Homo sapiens) (UniProt Q01094). Description: ATG_E2F_CIS: Attagene CIS-FACTORIAL HepG2 Assay for human E2F Transcription Factor 1 (AID 2282935). The settings on record: HepG2 Attagene cis-reporter, E2F reporter RNA transcripts; actives raise or lower the signal. The essentials:
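Fluorescent RT-PCR products, digested with HpaI for 2 h at 37 C, are separated by capillary electrophoresis. Source RNA comes from transfected HepG2 cultures treated for 24 h.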

Experiment [2] can be described thus: ATG_E_Box_CIS: Attagene CIS-FACTORIAL HepG2 Assay for human Enhancer Box (E-box) (AID 2282936). The note with it: HepG2 E-box cis-reporter transcription, actives raise or lower the signal. Put shortly: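 Fluorescent reporter fragments separated by capillary electrophoresis gave the signal; mRNA came from HepG2 cells transfected with cis-element reporters and treated 24 h. Curves fitted bidirectionally relative to DMSO controls.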

Experiment [3] in a line: ATG_M_61_CIS: Attagene CIS-FACTORIAL HepG2 Assay for M61 Transcription Factor (Internal Marker) (AID 2282937). The settings on record: HepG2 Attagene CIS-FACTORIAL M61 internal marker reporter; actives raise or lower the signal. Put shortly:
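Readout: fluorescent reporter mRNA fragments resolved by capillary electrophoresis after RT-PCR. Transiently transfected human HepG2 cells carried MRTU constructs reporting endogenous TF activity; 24 h chemical exposure; gain or loss of signal fitted relative to DMSO.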

Experiment [4] is described as follows: ATG_EGR_CIS: Attagene CIS-FACTORIAL HepG2 Assay for human Early Growth Response 1 (EGR1) (AID 2282938). The note with it: HepG2 Attagene CIS-FACTORIAL EGR reporter mRNA; actives raise or lower the signal. Put shortly:
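Read-out: fluorescent reporter-mRNA fragments resolved by capillary electrophoresis after RT-PCR, 24 h post-dose in transiently transfected HepG2. Endogenous transcription-factor activity reported via cis-element-regulated reporter units; gain or loss fitted relative to DMSO.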

The nature of experiment [5]: ATG_M_19_CIS: Attagene CIS-FACTORIAL HepG2 Assay for M19 Transcription Factor (Internal Marker) (AID 2282939). The settings on record: HepG2 Attagene CIS-FACTORIAL M19 internal marker reporter; actives raise or lower the signal. Put shortly:
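Internal marker readout, fitted in both directions against DMSO, from HepG2 cells carrying transfected cis-element reporter constructs; RT-PCR and capillary electrophoresis of reporter mRNA after 24 h exposure.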

The nature of experiment [6]: ATG_ERE_CIS: Attagene CIS-FACTORIAL HepG2 Assay for Estrogen Response Element (ERE) (AID 2282940). The settings on record: HepG2 ERE cis-reporter, Attagene RNA transcript; actives raise or lower the signal. Put shortly: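 After 24 h compound treatment, RNA from transfected HepG2 cells was reverse-transcribed, reporter cDNA PCR-amplified, FAM-labelled, HpaI-cut and resolved by capillary electrophoresis. ERE-driven cis reporter transcripts reflect endogenous factors; gain or loss scored against DMSO.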

The nature of experiment [7]: ATG_Ets_CIS: Attagene CIS-FACTORIAL HepG2 Assay for human Erythroblast Transformation Specific (ETS) (AID 2282941). The settings on record: HepG2 ETS cis-reporter transcription, actives raise or lower the signal. Put shortly:
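Bidirectional fit versus DMSO of reporter mRNA signal, detected by RT-PCR and capillary electrophoresis in HepG2 cells transiently transfected with cis-element reporters and dosed 24 h.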

Experiment [8] addresses Hepatocyte nuclear factor 3-beta (Homo sapiens) (UniProt Q9Y261). Description: ATG_FoxA2_CIS: Attagene CIS-FACTORIAL HepG2 Assay for human Forkhead box A2 (FOXA2) (AID 2282942). The note with it: HepG2 cis-reporter transcription factor activity, 24 h; actives raise or lower the signal. The essentials: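 Readout: fluorescent reporter transcripts resolved by capillary electrophoresis after RT-PCR. Transiently transfected HepG2, 24 h compound exposure, endogenous TF activity at cis promoter elements. Gain or loss of signal fitted relative to DMSO.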

Experiment [9] is described as follows: ATG_FoxO_CIS: Attagene CIS-FACTORIAL HepG2 Assay for human Forkhead box O (FoxO) (AID 2282943). The note with it: HepG2 Attagene cis-reporter, FoxO element, mRNA; actives raise or lower the signal. The essentials:
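HepG2, transient MRTU transfection (cis element, endogenous TFs). Dose 24 h. TriZol RNA → oligo(dT) RT → PCR → 6-FAM primer extension → HpaI cut → CE. Gain/loss vs DMSO.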

A short description of experiment [10]: ATG_GATA_CIS: Attagene CIS-FACTORIAL HepG2 Assay for human GATA Binding Protein (AID 2282944). The settings on record: HepG2 GATA cis-element reporter, Attagene multiplex mRNA; actives raise or lower the signal. Put shortly: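 Reporter transcripts from a GATA cis-regulated unit, among multiplexed reporters in transfected HepG2 cells, were measured by RT-PCR with capillary electrophoresis after 24 h dosing. Induction or loss scored relative to DMSO.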

A short description of experiment [11]: ATG_GLI_CIS: Attagene CIS-FACTORIAL HepG2 Assay for human Zinc Finger Protein GLI1 (AID 2282945). The note with it: HepG2, Attagene cis-factorial reporter mRNA, GLI element; actives raise or lower the signal. Put shortly: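 Bidirectional curve fits relative to DMSO, using reporter mRNA levels from RT-PCR plus capillary electrophoresis. Cells were HepG2 transiently carrying cis-regulated reporter constructs, harvested 24 h after dosing.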

The nature of experiment [12]: ATG_GRE_CIS: Attagene CIS-FACTORIAL HepG2 Assay for human Glucocorticoid Response Elements (GRE) (AID 2282947). The settings on record: HepG2 GRE cis-reporter, Attagene multiplex mRNA; actives raise or lower the signal. Put shortly:
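Multiplexed cis-reporter mRNA induction, HepG2, 24 h post-dose. RT-PCR, FAM-labelled, HpaI-digested amplicons by CE. Bidirectional fit vs DMSO.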

Experiment [13] in a line: ATG_ISRE_CIS: Attagene CIS-FACTORIAL HepG2 Assay for human Interferon Regulatory Factor 1 (IRF1) binding to an Interferon-Stimulated Response Element (ISRE) (AID 2282948). The note with it: HepG2 ISRE cis-reporter (Attagene), mRNA transcription readout; actives raise or lower the signal. The essentials: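 Uses HepG2 liver cells transfected with cis-regulated reporters and measures mRNA 24 h post-dosing through RT-PCR, primer-extension labelling and capillary electrophoresis, with DMSO as negative control.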

The nature of experiment [14]: ATG_M_32_CIS: Attagene CIS-FACTORIAL HepG2 Assay for M32 Transcription Factor (Internal Marker) (AID 2282949).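 Further: background control marker of the multiplexed CIS panel rather than a real target.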 The settings on record: HepG2 Attagene cis-factorial M32 reporter, mRNA; actives raise or lower the signal. The essentials:
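Using DMSO as baseline, bidirectional curve fits were applied to reporter mRNA signals. These came from transiently transfected HepG2 cells exposed for 24 h, with RNA analysed by RT-PCR, FAM primer extension, HpaI digestion and CE.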

Experiment [15] in a line: ATG_M_06_CIS: Attagene CIS-FACTORIAL HepG2 Assay for M06 Transcription Factor (Internal Marker) (AID 2282950). The note with it: HepG2 Attagene CIS-FACTORIAL M06 internal marker reporter; actives raise or lower the signal. Put shortly:
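Serves as a background control readout. Transfected HepG2 exposed to compounds for 24 h, then reporter transcripts quantified by fluorescent RT-PCR and capillary electrophoresis. Both directions fitted against DMSO baseline.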

The target of experiment [16] is Hypoxia-inducible factor 1-alpha (Homo sapiens) (UniProt Q16665). The experiment can be described thus: ATG_HIF1a_CIS: Attagene CIS-FACTORIAL HepG2 Assay for human Hypoxia Inducible Factor 1 (HIF1A) (AID 2282951). The settings on record: HepG2 Attagene cis-factorial HIF1a reporter transcription; actives raise or lower the signal. The essentials: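 RT-PCR/capillary electrophoresis fluorescence readout of reporter transcripts from endogenous-TF-driven cis elements in transfected HepG2 cells, 24 h exposure; activity fitted in both directions against DMSO controls.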
Chain of Hypoxia-inducible factor 1-alpha (Homo sapiens) (Q16665 whole entry, looked up): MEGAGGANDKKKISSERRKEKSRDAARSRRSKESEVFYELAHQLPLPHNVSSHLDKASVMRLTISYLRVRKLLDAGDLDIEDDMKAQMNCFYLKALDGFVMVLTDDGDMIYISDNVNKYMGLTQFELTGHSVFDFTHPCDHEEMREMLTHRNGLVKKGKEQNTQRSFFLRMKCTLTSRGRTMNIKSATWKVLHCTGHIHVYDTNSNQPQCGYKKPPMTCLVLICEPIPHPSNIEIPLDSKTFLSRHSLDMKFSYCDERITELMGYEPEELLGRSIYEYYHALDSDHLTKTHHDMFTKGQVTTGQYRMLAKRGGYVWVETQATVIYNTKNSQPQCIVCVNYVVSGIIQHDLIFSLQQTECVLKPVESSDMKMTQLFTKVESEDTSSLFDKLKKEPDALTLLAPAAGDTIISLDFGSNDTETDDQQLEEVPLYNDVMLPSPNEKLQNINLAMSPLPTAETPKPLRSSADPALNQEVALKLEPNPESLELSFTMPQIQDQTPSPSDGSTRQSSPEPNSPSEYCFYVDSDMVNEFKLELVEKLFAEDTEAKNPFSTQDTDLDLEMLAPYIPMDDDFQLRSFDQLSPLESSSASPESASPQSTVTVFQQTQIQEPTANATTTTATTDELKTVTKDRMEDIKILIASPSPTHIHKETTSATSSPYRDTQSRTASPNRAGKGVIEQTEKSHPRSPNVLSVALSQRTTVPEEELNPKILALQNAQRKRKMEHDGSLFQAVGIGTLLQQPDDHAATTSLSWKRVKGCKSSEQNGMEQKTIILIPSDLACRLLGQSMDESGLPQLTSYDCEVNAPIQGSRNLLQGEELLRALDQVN

In experiment [17] the target is Hepatocyte nuclear factor 6 (Homo sapiens) (UniProt Q9UBC0). The experiment can be described thus: ATG_HNF6_CIS: Attagene CIS-FACTORIAL HepG2 Assay for human Hepatocyte Nuclear Factor 6 (HNF6) (AID 2282952). The note with it: HepG2 Attagene cis-factorial HNF6 reporter transcription; actives raise or lower the signal. Put shortly:
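Readout: fluorescent reporter-transcript fragments resolved by capillary electrophoresis after RT-PCR, reflecting endogenous factor activity in transfected HepG2. Exposure 24 h. Gain or loss of signal fitted bidirectionally against DMSO.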

For experiment [18], the target named is Heat shock factor protein 1 (Homo sapiens) (UniProt Q00613). Description: ATG_HSE_CIS: Attagene CIS-FACTORIAL HepG2 Assay for human Heat Shock Transcription Factor 1 (HSE) (AID 2282953). The settings on record: HepG2 HSE cis-reporter, Attagene RNA transcription; actives raise or lower the signal. The essentials: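 Endogenous transcription factor activity in transiently transfected HepG2, read as reporter mRNA by RT-PCR with fluorescent capillary electrophoresis after 24 h. Gain or loss of signal fitted versus DMSO baseline.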
Chain of Heat shock factor protein 1 (Homo sapiens) (Q00613 whole entry, looked up): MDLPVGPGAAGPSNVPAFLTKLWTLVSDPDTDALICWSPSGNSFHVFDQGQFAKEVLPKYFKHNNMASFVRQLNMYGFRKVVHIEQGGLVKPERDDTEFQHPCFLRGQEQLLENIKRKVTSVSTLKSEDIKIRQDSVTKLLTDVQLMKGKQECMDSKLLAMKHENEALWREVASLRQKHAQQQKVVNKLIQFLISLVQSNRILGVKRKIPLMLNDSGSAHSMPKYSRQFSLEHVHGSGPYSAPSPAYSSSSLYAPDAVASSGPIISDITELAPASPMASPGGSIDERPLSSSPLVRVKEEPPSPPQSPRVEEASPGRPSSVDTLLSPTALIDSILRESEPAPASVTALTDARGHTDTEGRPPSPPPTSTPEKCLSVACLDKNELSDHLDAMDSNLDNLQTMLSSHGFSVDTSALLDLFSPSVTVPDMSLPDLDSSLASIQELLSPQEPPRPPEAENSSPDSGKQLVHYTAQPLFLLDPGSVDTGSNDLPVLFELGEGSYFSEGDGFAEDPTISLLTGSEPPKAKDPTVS

Experiment [19] can be described thus: ATG_MRE_CIS: Attagene CIS-FACTORIAL HepG2 Assay for human Metal Responsive Element (MRE) (AID 2282954). The settings on record: HepG2 MRE cis-reporter transcription, Attagene multiplex; actives raise or lower the signal. The essentials: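 Multiplexed cis-reporter assay in human HepG2 liver cells, 24 h incubation with test chemical. Reporter transcripts measured by RT-PCR and capillary electrophoresis; values from bidirectional curve fitting versus DMSO.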

In experiment [20] the target is Bile acid receptor (Homo sapiens) (UniProt Q96RI1). The experiment can be described thus: ATG_IR1_CIS: Attagene CIS-FACTORIAL HepG2 Assay for human Nuclear Receptor Subfamily 1 Group H Member 4 (NR1H4), IR1 submotif (AID 2282946). The note with it: IR1 reporter transcription, actives raise or lower the signal. Put shortly:
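HepG2 cells transiently transfected with multiplexed cis-element reporter units read endogenous transcription factor activity. After 24 h compound exposure, reporter mRNA was quantified by RT-PCR, fluorescent labelling, HpaI digestion and capillary electrophoresis; bidirectional fitting versus DMSO baseline.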

Structures are written as SMILES. Calls of active or inactive are those of the source. How the source made its calls: active means hit-call score of the fitted dose curve at least 0.9, where 1 is the maximum; inactive means score below 0.9.

Chain of Transcription factor E2F1 (Homo sapiens) (Q01094 whole entry, looked up): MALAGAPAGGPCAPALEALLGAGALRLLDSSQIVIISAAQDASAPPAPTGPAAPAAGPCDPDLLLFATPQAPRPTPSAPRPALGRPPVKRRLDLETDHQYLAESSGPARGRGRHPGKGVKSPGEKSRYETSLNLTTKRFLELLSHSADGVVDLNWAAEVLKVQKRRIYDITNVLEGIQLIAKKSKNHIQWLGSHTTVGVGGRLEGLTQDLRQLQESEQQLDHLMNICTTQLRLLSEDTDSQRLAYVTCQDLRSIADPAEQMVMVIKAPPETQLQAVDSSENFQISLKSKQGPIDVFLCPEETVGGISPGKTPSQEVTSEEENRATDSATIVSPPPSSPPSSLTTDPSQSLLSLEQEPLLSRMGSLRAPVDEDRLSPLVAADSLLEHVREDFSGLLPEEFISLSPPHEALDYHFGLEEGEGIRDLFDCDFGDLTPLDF
Chain of Hepatocyte nuclear factor 3-beta (Homo sapiens) (Q9Y261 whole entry, looked up): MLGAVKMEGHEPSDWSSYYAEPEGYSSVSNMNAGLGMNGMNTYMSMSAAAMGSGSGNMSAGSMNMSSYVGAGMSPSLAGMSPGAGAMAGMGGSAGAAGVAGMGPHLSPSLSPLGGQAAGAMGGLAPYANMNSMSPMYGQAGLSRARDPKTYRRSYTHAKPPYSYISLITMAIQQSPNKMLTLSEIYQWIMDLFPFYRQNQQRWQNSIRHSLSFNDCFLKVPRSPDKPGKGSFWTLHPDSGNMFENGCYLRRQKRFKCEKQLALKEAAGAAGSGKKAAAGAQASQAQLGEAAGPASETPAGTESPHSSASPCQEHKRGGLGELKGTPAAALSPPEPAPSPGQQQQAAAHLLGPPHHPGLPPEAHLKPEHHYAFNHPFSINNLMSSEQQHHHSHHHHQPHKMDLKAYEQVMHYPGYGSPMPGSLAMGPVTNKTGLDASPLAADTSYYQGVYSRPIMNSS
Chain of Hepatocyte nuclear factor 6 (Homo sapiens) (Q9UBC0 whole entry, looked up, the tested form may be a part): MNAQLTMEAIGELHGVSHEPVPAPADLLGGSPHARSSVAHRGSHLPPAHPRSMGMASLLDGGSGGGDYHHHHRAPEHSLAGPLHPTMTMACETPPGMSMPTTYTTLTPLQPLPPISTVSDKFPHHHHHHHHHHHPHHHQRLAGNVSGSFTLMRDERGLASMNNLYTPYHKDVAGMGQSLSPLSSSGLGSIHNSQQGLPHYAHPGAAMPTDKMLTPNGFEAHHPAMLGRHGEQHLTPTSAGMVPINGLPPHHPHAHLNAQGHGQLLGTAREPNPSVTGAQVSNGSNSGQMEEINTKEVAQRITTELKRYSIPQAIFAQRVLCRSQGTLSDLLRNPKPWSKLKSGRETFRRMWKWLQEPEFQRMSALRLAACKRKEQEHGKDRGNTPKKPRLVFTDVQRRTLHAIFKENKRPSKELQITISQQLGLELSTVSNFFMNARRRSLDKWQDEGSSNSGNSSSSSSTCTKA
Chain of Bile acid receptor (Homo sapiens) (Q96RI1 whole entry, looked up): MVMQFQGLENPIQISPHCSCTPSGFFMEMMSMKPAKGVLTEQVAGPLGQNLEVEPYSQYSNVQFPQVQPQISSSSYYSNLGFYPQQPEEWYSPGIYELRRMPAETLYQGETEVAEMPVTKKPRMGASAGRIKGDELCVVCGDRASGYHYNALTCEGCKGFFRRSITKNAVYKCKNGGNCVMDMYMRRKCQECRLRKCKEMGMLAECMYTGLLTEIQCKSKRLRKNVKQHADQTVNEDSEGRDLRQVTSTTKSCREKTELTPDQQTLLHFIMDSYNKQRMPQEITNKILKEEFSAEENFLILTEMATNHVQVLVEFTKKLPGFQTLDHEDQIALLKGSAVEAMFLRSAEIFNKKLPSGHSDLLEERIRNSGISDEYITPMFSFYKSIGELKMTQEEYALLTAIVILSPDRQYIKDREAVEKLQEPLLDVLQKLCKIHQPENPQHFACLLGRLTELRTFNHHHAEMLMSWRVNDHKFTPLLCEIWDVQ

Take `O=C(O)c1ccccc1C(c1ccc(O)cc1)c1ccc(O)cc1`: the result in experiment [1], in [2], in experiment [3], in [4], in [5] and in experiment [7] was inactive. Further, the call in experiment [8], in experiment [9], in experiment [10], in [11], in experiment [12] and in experiment [13] was inactive. Moreover, the molecule was classed as inactive in experiment [14], in experiment [15], in experiment [16], in experiment [17], in experiment [18] and in experiment [19]. Also, the concentration at half-maximal activity (AC50) in [6] was 62.7 µM (active) [middle of 4 runs].
On to `CCCCCCCCC(=O)O`, for which the outcome in experiment [1], in experiment [2], in experiment [3], in [4], in experiment [5] and in [6] was inactive. Moreover, the molecule was classed as inactive in experiment [7], in experiment [8], in experiment [9], in experiment [11], in experiment [13] and in [14]. In addition, the result in [15], in experiment [16], in [18] and in experiment [19] was inactive.
Consider `CCCCC(CC)COC(=O)CCCCC(=O)OCC(CC)CCCC` (stereo not drawn), for which the molecule was classed as inactive in experiment [1], in [2], in experiment [3], in experiment [4], in experiment [5] and in [6]. Also, the outcome in experiment [7], in experiment [8], in experiment [9], in experiment [11], in experiment [20] and in experiment [12] was inactive. For the same molecule, the result in experiment [13], in experiment [14], in experiment [15], in experiment [16], in [18] and in experiment [19] was inactive.
For the molecule `COCC(C)OCC(C)O` (stereo not drawn), the outcome in experiment [1], in experiment [2], in experiment [3], in experiment [4], in experiment [5] and in [6] was inactive. In addition, the molecule was called inactive in experiment [7], in [8], in experiment [9], in experiment [11], in experiment [20] and in experiment [13]. Moreover, the call in experiment [14], in experiment [15], in [16], in experiment [17], in [18] and in experiment [19] was inactive.
`Oc1cccc(O)c1`: the molecule was called inactive in experiment [1], in [2], in experiment [3], in experiment [4], in experiment [5] and in [6]. Moreover, the result in experiment [7], in [8], in experiment [9], in experiment [11], in experiment [20] and in experiment [13] was inactive. In addition, the call in experiment [14], in [15], in experiment [16], in [18] and in experiment [19] was inactive.

In general, AC50 refers to the concentration giving half of the maximal activity seen.
